Values joined by “and” are separate entries in the source; they are usually repeats but may differ in a detail not shown here. Equal entries are not always repeated. Inconclusive results are not listed. Where a call stands in place of a potency, no number is given. Active and inactive are the calls of the source. Calls come from the whole dose curve; as a rule, active = well fitted activation curve with a large enough effect in the signal ratio in the repeat runs (not every such curve was filed as active); inconclusive = weak or mixed curves, or effect the other way; inactive = no such curve, though single readings can be large or run the other way; the % refers to the signal ratio.
Target: Peroxisome proliferator-activated receptor gamma (Homo sapiens) (UniProt P37231)
Experiment: qHTS assay to identify small molecule agonists of the peroxisome proliferator-activated receptor gamma (PPARg) signaling pathway (AID 743094)
Conditions: HEK293H PPARg-UAS-bla, beta-lactamase FRET ratio, 17 h; series mostly up to 57 µM
Description: U.S. Tox21 Program National Center for Advancing Translational Sciences [NCATS] NIH Chemical Genomics Center [NCGC] U.S. Environmental Protection Agency [EPA] National Institutes of Environmental Health Sciences [NIEHS] National Toxicology Program [NTP] U.S. Food and Drug Administration [FDA] Tox21 Assay Overview: The peroxisome proliferator-activated receptors (PPARs) are lipid-activated transcription factors of the nuclear receptor superfamily with three distinct subtypes namely PPAR alpha, PPAR delta (also called PPAR beta) and PPAR gamma (PPARg). All these subtypes heterodimerize with Retinoid X receptor (RXR) and these heterodimers regulate transcription of various genes. PPAR-gamma receptor (glitazone receptor) is involved in the regulation of glucose and lipid metabolism. To identify the compounds that activate PPAR-gamma signaling, GeneBLAzer PPAR gamma UAS-bla HEK293H cell line (Invitrogen, Carlsbad, CA, USA) containing a beta-lactamase reporter gene under control of the control of an upstream activator sequence (UAS) stably integrated into HEK293H cells was used to screen Tox21 compound library.
Tox21 Assay Protocol Summary: PPARg-bla cells were dispensed at 3000 cells/6uL/well in 1536-well black wall/clear bottom plates using a Multidrop Combi (Thermo Fisher Scientific, Waltham, MA) dispenser. After the assay plates were incubated at 37C and 5% CO2 for 5 h, 23 nL of compounds dissolved in DMSO, positive controls or DMSO only was transferred to the assay plate by a Pintool station (Kalypsys, San Diego, CA). The assay plates were incubated at 37C for 17 h. After 1 uL of LiveBLAzerTM B/G FRET substrate was added using a Bioraptr Flying Reagent Dispenser (FRD) workstation (Beckman Coulter, Indianapolis, IN, USA), the plates were incubated at room temperature for 1 h, and fluorescence intensity was measured by an Envision plate reader (PerkinElmer, Shelton, CT).
Potency is the fitted concentration of half-maximal effect.

Sequence of Peroxisome proliferator-activated receptor gamma (Homo sapiens) (P37231 whole entry, looked up): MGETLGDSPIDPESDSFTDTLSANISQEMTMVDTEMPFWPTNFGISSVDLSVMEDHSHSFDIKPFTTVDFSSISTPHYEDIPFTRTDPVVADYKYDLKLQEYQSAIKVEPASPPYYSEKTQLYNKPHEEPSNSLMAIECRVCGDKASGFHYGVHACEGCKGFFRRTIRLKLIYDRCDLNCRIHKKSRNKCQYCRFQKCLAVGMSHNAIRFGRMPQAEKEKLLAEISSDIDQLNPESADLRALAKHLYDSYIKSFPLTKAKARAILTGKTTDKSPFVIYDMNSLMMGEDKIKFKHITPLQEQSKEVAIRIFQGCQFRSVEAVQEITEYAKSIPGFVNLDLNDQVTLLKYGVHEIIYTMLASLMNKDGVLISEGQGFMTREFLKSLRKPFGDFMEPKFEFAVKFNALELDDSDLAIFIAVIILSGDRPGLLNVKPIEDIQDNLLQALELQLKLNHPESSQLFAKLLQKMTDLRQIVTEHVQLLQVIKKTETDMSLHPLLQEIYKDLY

SMILES | Potency
CCOCN(C(=O)CCl)c1c(C)cccc1CC | inactive
O=P(Oc1ccccc1)(Oc1ccccc1)Oc1ccccc1 | inactive
CC(C)C(=O)OCC(C)(C)C(OC(=O)C(C)C)C(C)C (stereo not given) | inactive
CCN(CC)C(=O)/C(Cl)=C(\C)OP(=O)(OC)OC | inactive
CC(C)(OOC(C)(C)c1ccccc1)c1ccccc1 | inactive
OCC(O)CO | inactive
COP(=S)(OC)Oc1cc(Cl)c(Cl)cc1Cl | inactive
Oc1ccc(-c2ccccc2)cc1 | inactive
CCC(=O)O[C@H]1CC[C@H]2[C@@H]3CCC4=CC(=O)CC[C@]4(C)[C@H]3CC[C@]12C | inactive
CCCCC(CC)COC(=O)c1ccc(C(=O)OCC(CC)CCCC)c(C(=O)OCC(CC)CCCC)c1 (stereo not given) | inactive
CCCCNC(=O)n1c(NC(=O)OC)nc2ccccc21 | inactive
CCN(CC)N=O | inactive
O=C(NC(=O)c1c(F)cccc1F)Nc1ccc(Cl)cc1 | inactive
CCOP(=S)(OCC)O/N=C(\C#N)c1ccccc1 | inactive
C[C@]12CCC(=O)C(O)=C1CC[C@@H]1[C@@H]2CC[C@]2(C)C(=O)CC[C@@H]12 | inactive
N#Cc1cc(Br)c(O)c(Br)c1 | inactive
Cc1cc(Cl)ccc1OCCCC(=O)O | inactive
C1=Cc2cccc3cccc1c23 | inactive
C=CCc1ccc2c(c1)OCO2 | inactive
CNC(=O)N(C)c1nnc(C(C)(C)C)s1 | inactive

SMILES | Potency
O=c1oc2ccccc2c(O)c1C(CC(O)c1ccc(-c2ccc(Br)cc2)cc1)c1ccccc1 (stereo not given) | 601 nM (active) and 1.04 µM (active)
O=C(Nc1ccc(Br)cc1)c1cc(Br)cc(Br)c1O | inactive
N#CC(Br)Br | inactive
CCCCCCCCCCCOC(=O)c1ccccc1C(=O)OCCCCCCCCCCC | inactive
Oc1cc(Cl)c(Cl)cc1Cl | inactive
ClC1C(Cl)C(Cl)C(Cl)C(Cl)C1Cl (stereo not given) | inactive
COc1ccc(C(CN(C)C)C2(O)CCCCC2)cc1 (stereo not given) | inactive
Nc1cccnc1 | inactive
C=CCc1ccc(OC)cc1 | inactive
Cc1ccc2c(c1N)C(=O)c1ccccc1C2=O | inactive
Cc1ccc(OP(=O)(Oc2ccc(C)cc2)Oc2ccc(C)cc2)cc1 | inactive
CCCCCCOC(=O)c1ccccc1C(=O)OCCCCCC | inactive
C=C(C)[C@H]1Cc2c(ccc3c2O[C@@H]2COc4cc(OC)c(OC)cc4[C@@H]2C3=O)O1 | inactive
COP(=O)(OC)OC | inactive
C=C(C)C(=O)OCC1CO1 (stereo not given) | inactive
c1nc[nH]n1 | inactive
CCC(C)(C)c1ccc(O)cc1 | inactive
CC(C)NC(C)C | inactive
CC(C)(C)c1ccccc1O | inactive
Nc1ccc(-c2ccc(N)c(N)c2)cc1N | inactive

Source: PubChem BioAssay (Tox21)
